Source: PubChem
Compounds with a hit are over-represented: about 21% of the library has one in this group of screens.
RORgamma inh: blocks mouse ROR gamma transcriptional activity | P51450 | Drosophila S2 Gal4-RORgamma UAS-luciferase reporter, 20 h | Potency, µM (series often up to 53.6 µM), actives largely listed as inhibitors | actives 5.4% (n = 310,000); also: nearly all actives have a fitted effect of over 60% in size
Target sequence (P51450 whole entry, looked up, the tested form may be a part): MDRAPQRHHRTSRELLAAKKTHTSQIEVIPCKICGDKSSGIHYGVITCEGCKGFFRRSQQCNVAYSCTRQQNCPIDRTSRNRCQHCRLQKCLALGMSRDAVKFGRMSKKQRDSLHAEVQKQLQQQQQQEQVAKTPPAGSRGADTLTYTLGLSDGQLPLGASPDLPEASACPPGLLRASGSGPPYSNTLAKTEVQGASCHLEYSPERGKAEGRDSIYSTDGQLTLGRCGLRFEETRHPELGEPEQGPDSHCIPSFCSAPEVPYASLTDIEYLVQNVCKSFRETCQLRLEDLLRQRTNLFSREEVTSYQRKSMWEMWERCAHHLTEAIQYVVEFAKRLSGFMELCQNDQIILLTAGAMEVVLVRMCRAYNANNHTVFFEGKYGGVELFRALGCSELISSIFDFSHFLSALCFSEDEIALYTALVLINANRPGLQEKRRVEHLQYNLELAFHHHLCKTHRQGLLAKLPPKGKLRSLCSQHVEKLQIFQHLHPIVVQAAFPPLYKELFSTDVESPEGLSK
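ROR gamma transcriptional activity was tracked as Gal4-UAS luciferase output in stably transfected Drosophila Schneider cells, with compound added 1 hr before 700 uM copper sulfate induction and a 20 hr ambient-temperature incubation.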
ELG1 repair inh: inhibitors of ELG1-dependent DNA repair in HEK293T cells | HEK293T ELG1-luciferase reporter, luminescence, 16 h; DNA damage induced by 5-fluorouridine | Potency, µM (doses to about 46.1 µM), usual class: inhibitors | actives 2.3% (n = 330,000); also: nearly all actives have a fitted effect of over 55% in size
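Quantitative HTS, concentration-response format. 2,000 cells/well co-treated with 5-fluorouridine and compound, 16 hr in 5% CO2 at 37 °C; ONE-Glo luminescence read after 30 min.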
IL-1B inflam inh: blocks inflammasome-driven IL-1 beta release. activity change, % at 57.5 µM. actives 4.7% (n = 360,000). THP-1 LPS/ATP IL-1B secretion, AlphaLISA, 16 h; stronger effect = lower value; in the data active = activity change below about -50%; inconclusive = mostly about -30% to -49%
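Secreted IL-1B measured by AlphaLISA bead assay after 16 h compound exposure of THP-1 cells; compounds (final up to 57.5 uM) added 1 h before LPS (250 ng/mL) and ATP (1.25 mM) stimulation; lower signal means less secretion.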
VP16 counter: counter-screen for ROR gamma inhibitors: Gal4-VP16 reporter; Drosophila S2 Gal4-VP16 UAS-luciferase, luminescence, 20 h; Potency, µM (highest dose often 53.6 µM), hits mostly inhibitors; actives 3.5% (n = 310,000); AID 2546;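 also: Gal4-VP16 expression switched on by copper sulfate through the metallothionein promoter; nearly all actives have a fitted effect of over 50% in size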
DT40 TDP1 no CPT: qHTS for Inhibitors of human tyrosyl-DNA phosphodiesterase 1 (TDP1): qHTS in cells in absence of CPT; actives 15% (n = 420,000); Potency, µM (top dose mostly 46.2 µM), usual class: inhibitors; DT40 Tdp1-/- hTDP1 cells, no CPT, ATP luminescence, 48 h; also: nearly all actives have a fitted effect of over 55% in size
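Compound effects on proliferation are scored in DT40 Tdp1-/-;hTDP1 cells in the absence of CPT. ATP levels (CellTiter-Glo luminescence) are recorded after a ≥48 hr, 37 °C incubation.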
TDP1 cell CPT: growth inhibition of DT40 Tdp1-/-;hTDP1 cells with camptothecin (screen for TDP1 inhibitors); chicken DT40 Tdp1-/-;hTDP1 cells + 20 nM CPT, ATP luminescence, 48 h; Potency, µM (series often up to 46.2 µM), actives largely listed as inhibitors; AID 686979; actives 12% (n = 420,000); also: nearly all actives have a fitted effect of over 55% in size
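Cell growth measured by CellTiter-Glo luminescence after a minimum 48 h, 37 C compound exposure with 20 nM CPT in Tdp1-knockout DT40 cells stably expressing hTDP1, seeded 400/well; qHTS titration format.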
A number is an active result; [ ] = dose if it differs, or a comment. Unless noted, calls follow the shape of the dose curve; as a rule, active = well fitted curve in the direction sought with a large enough effect; inconclusive = small, poorly fitted or top-dose-only effect, or another doubt; inactive = no such curve, though single readings can be large; an effect the other way counts as inactive or inconclusive.

For Cc1ccc(S(=O)(=O)Nc2cccc(-c3ccc4nncn4n3)c2)cc1 the results were ELG1 repair inh inactive, IL-1B inflam inh inactive, DT40 TDP1 no CPT 2.3µM and TDP1 cell CPT 1.8µM.
`Cc1ccc(NC(=S)N(CCN(C)C)C(C)c2ccco2)cc1Cl` (stereo unspecified) gave RORgamma inh 12.6µM, ELG1 repair inh inactive, IL-1B inflam inh inactive, VP16 counter inconclusive, DT40 TDP1 no CPT inconclusive and TDP1 cell CPT inconclusive.
Screening CCOc1ccc(NC(=O)c2cnc3sc(N4CCOCC4)nn3c2=O)cc1 returned DT40 TDP1 no CPT inactive and TDP1 cell CPT inactive.
For COCCCNC(=O)/C(C#N)=C/c1c(N2CCN(C)CC2)nc2c(C)cccn2c1=O the results were RORgamma inh inactive, ELG1 repair inh inactive, IL-1B inflam inh inactive, VP16 counter inactive, DT40 TDP1 no CPT inactive and TDP1 cell CPT inactive.
Screening C=CCn1c(CNc2ccccc2)nnc1SCC(=O)N/N=C/c1ccc(O)cc1O returned RORgamma inh inactive, ELG1 repair inh inactive, IL-1B inflam inh inactive, VP16 counter inactive, DT40 TDP1 no CPT inconclusive and TDP1 cell CPT 18µM.
Screening Cc1ccc(C(=O)NC(=S)Nc2cc(C(F)(F)F)ccc2Cl)cc1 returned RORgamma inh 10µM, ELG1 repair inh inactive, IL-1B inflam inh inactive, VP16 counter inactive, DT40 TDP1 no CPT inactive and TDP1 cell CPT inactive.
Screening O=C(O)/C(=C\c1cn(-c2ccccc2)nc1-c1cccnc1)NC(=O)c1ccccc1 returned RORgamma inh inactive, ELG1 repair inh inactive, IL-1B inflam inh inactive, VP16 counter inactive, DT40 TDP1 no CPT inactive and TDP1 cell CPT inactive.
O=C(Cn1ccccc1=O)c1ccc(Cl)cc1 was read as RORgamma inh inactive, ELG1 repair inh inactive, IL-1B inflam inh inactive, VP16 counter inactive, DT40 TDP1 no CPT inactive and TDP1 cell CPT inactive.
Screening O=C(NCC(c1cccs1)N1CCOCC1)c1cn(-c2ccccc2)nc1-c1ccccc1 (stereo unspecified) returned ELG1 repair inh inconclusive, IL-1B inflam inh inactive, DT40 TDP1 no CPT 18.4µM and TDP1 cell CPT inconclusive.
Screening CCOC(=O)C1CCN(C(=O)Cn2cnc3sc(C)c(S(=O)(=O)N4CCCCC4)c3c2=O)CC1 returned RORgamma inh inactive, ELG1 repair inh inactive, IL-1B inflam inh inactive, VP16 counter inactive, DT40 TDP1 no CPT inactive and TDP1 cell CPT inactive.
`COC(=O)c1c(N)[nH]c(C(=O)c2ccccc2)c1-c1ccc(Br)cc1` gave IL-1B inflam inh inactive, DT40 TDP1 no CPT inconclusive and TDP1 cell CPT 16.4µM.
CCCN1CCN(S(=O)(=O)c2ccc(-n3cnnn3)cc2)CC1 was read as RORgamma inh inactive, ELG1 repair inh inactive, IL-1B inflam inh inactive, VP16 counter inactive, DT40 TDP1 no CPT inactive and TDP1 cell CPT inactive.
CCN1CCN(C(=S)NCC2CCCO2)CC1 (stereo unspecified) was read as RORgamma inh inactive, ELG1 repair inh inactive, IL-1B inflam inh inconclusive, VP16 counter inactive, DT40 TDP1 no CPT inactive and TDP1 cell CPT inactive.
For COc1ccc(S(=O)(=O)N2CCN3CCCC3C2)cc1 (stereo unspecified) the results were RORgamma inh inactive, ELG1 repair inh inactive, IL-1B inflam inh inactive, VP16 counter inactive, DT40 TDP1 no CPT inactive and TDP1 cell CPT inactive.
Screening COc1ccc(NC(=O)c2c(NC(=O)CNCC(C)C)sc3c2CCC3)c(OC)c1 returned RORgamma inh inactive, ELG1 repair inh inactive, IL-1B inflam inh inactive, VP16 counter inactive, DT40 TDP1 no CPT 6.5µM and TDP1 cell CPT 4.1µM.
For Clc1cccc(Nc2nc(-c3ccncc3)cs2)c1 the results were RORgamma inh inactive, ELG1 repair inh inactive, IL-1B inflam inh -61, VP16 counter inactive, DT40 TDP1 no CPT inconclusive and TDP1 cell CPT inconclusive.
CCOC(=O)c1c(C)nc2ccccn12 was read as RORgamma inh inactive[10 µM], ELG1 repair inh inactive, IL-1B inflam inh inactive, VP16 counter inactive, DT40 TDP1 no CPT inactive and TDP1 cell CPT inactive.
For COc1cc(/C=N/O)cc(Br)c1OCc1ccc(Cl)cc1 the results were RORgamma inh 5.6µM, ELG1 repair inh inactive, IL-1B inflam inh inconclusive, VP16 counter inconclusive, DT40 TDP1 no CPT inconclusive and TDP1 cell CPT inconclusive.
For Cc1oc2ccc(O)c(CN(C)Cc3ccccc3)c2c1C(=O)Nc1cccc(C(F)(F)F)c1 the results were DT40 TDP1 no CPT 5.2µM and TDP1 cell CPT 5.8µM.
Screening C#CCOc1ccc(CNC[C@H]2O[C@@H](n3ccc(N)nc3=O)[C@H](O)[C@@H]2O)cc1 returned IL-1B inflam inh inactive, DT40 TDP1 no CPT inactive and TDP1 cell CPT inactive.
CCOC(=O)c1c(C(F)(F)F)cc(-c2ccc(F)cc2)nc1C was read as RORgamma inh inactive, ELG1 repair inh inconclusive, IL-1B inflam inh inactive, VP16 counter inactive, DT40 TDP1 no CPT inactive and TDP1 cell CPT inactive.
For CC(C)COc1ccc(Nc2ncnc3ccc(Br)cc23)cc1 the results were DT40 TDP1 no CPT inconclusive and TDP1 cell CPT 12µM.
`CCOc1ccccc1NC(=O)c1nc[nH]c1C(=O)Nc1ccccc1OCC` gave RORgamma inh 2µM, ELG1 repair inh inactive, IL-1B inflam inh inactive, VP16 counter 4µM, DT40 TDP1 no CPT inconclusive and TDP1 cell CPT 16µM.
O=C(NCCN1C(=O)S/C(=C\c2ccccc2)C1=O)c1cc(S(=O)(=O)N2CCOCC2)c(Cl)cc1Cl was read as RORgamma inh inactive, ELG1 repair inh 15µM, IL-1B inflam inh inactive, VP16 counter inactive, DT40 TDP1 no CPT 4.1µM and TDP1 cell CPT 21µM.
`O=C(c1cccc(F)c1)N1CCC2(CC1)CCN(C(c1ccccc1)c1ccccc1)CC2` gave RORgamma inh inactive, VP16 counter inactive, DT40 TDP1 no CPT 23.1µM and TDP1 cell CPT 14.6µM.
`COc1ccc(C)cc1NC(=O)CN1CCN(S(=O)(=O)c2ccc(C(C)C)cc2)CC1` gave RORgamma inh inactive, ELG1 repair inh inconclusive, IL-1B inflam inh inactive, VP16 counter inactive, DT40 TDP1 no CPT 16µM and TDP1 cell CPT inconclusive.
O=C(NN=C1CCCC1)c1cccs1 was read as RORgamma inh inconclusive, ELG1 repair inh inconclusive, IL-1B inflam inh inactive, VP16 counter inconclusive, DT40 TDP1 no CPT inactive and TDP1 cell CPT inactive.
`CCOc1ccc(NC(=O)CN(C)C(=O)C2CC(=O)N(c3cccc(SC)c3)C2)cc1OCC` (stereo unspecified) gave IL-1B inflam inh inactive, DT40 TDP1 no CPT inactive and TDP1 cell CPT inactive.
For Cc1ccc2nc(-c3ccc(NC(=O)CCS(=O)(=O)c4ccccc4)cc3)sc2c1 the results were RORgamma inh 1.12µM, ELG1 repair inh inconclusive, IL-1B inflam inh inactive, VP16 counter 7.94µM, DT40 TDP1 no CPT 25.9µM and TDP1 cell CPT inconclusive.
CCCc1cc(=O)oc2cc(C)c3c(-c4cccc(OC)c4)coc3c12 was read as DT40 TDP1 no CPT inactive and TDP1 cell CPT inactive.
Screening C/C(=N\NC(=O)CN(c1ccccc1)S(C)(=O)=O)c1ccccc1O returned RORgamma inh 0.71µM, ELG1 repair inh 16µM, IL-1B inflam inh inactive, VP16 counter 3.5µM, DT40 TDP1 no CPT inconclusive and TDP1 cell CPT inconclusive.
CC(C)c1ccc(NC(=O)C2CCN(C(=O)c3ccc(F)cc3)CC2)cc1 was read as DT40 TDP1 no CPT 8.2µM and TDP1 cell CPT inconclusive.
